From PubChem BioAssay (EPA / NIEHS)
Calls of active or inactive are those of the source. Rule for the calls: active = hit-call score of the fitted dose curve at least 0.9, where 1 is the maximum; inactive = score below 0.9.

Assays:
Settings in all cases: mRNA level, 48 h; actives raise or lower the signal
[1] = read-out: Apolipoprotein A-V (APOA5) gene, APOA5 (gene 116519); assay: LTEA_HepaRG_APOA5: Life Technologies and Expression Analysis (LTEA) Assay for Apolipoprotein A-V (APOA5) gene using HepaRG (AID 2283474)
How it was run: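 Differentiated human HepaRG cells were exposed in duplicate for 48 h to eight half-log concentrations from 100 uM in 0.5% DMSO. APOA5 mRNA was quantified by TaqMan qRT-PCR, normalized to ACTB, GAPDH and POLR2A, and fitted bidirectionally against DMSO.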

[2] = read-out: Apoptosis regulator Bcl-2 (Homo sapiens) (UniProt P10415); assay: LTEA_HepaRG_BCL2: Life Technologies and Expression Analysis (LTEA) Assay for Bcl-2 gene using HepaRG (AID 2283475)
How it was run: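 qRT-PCR read-out (Fluidigm TaqMan) of BCL2 transcript, normalised to three housekeeping genes, after 48 h chemical exposure of HepaRG cells; 8-point half-log series, top 100 uM, 0.5% DMSO vehicle. Gain or loss of signal fitted relative to DMSO baseline.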

[3] = read-out: Bcl-2 (BID) gene, BID (gene 637); assay: LTEA_HepaRG_BID: Life Technologies and Expression Analysis (LTEA) Assay for Bcl-2 (BID) gene using HepaRG (AID 2283476)
How it was run: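 HepaRG, 48 h exposure, 8-pt half-log series, top 100 uM, 0.5% DMSO vehicle, duplicates. Readout: BID mRNA by TaqMan qRT-PCR; housekeeping-normalized; bidirectional curve fit vs DMSO baseline.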

Caspase-3 (Homo sapiens) = Caspase-3 (Homo sapiens) (UniProt P42574); assay: LTEA_HepaRG_CASP3: Life Technologies and Expression Analysis (LTEA) Assay for cysteine-aspartic acid protease (CASP3) using HepaRG (AID 2283477)
Sequence of Caspase-3 (Homo sapiens) (P42574 whole entry, looked up): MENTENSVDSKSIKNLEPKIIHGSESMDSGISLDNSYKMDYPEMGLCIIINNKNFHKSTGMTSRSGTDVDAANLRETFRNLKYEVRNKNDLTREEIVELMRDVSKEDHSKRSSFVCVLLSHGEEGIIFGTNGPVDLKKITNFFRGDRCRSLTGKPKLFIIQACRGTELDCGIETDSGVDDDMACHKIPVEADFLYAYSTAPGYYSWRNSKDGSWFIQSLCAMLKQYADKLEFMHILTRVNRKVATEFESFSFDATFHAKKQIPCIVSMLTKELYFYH
How it was run: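 Differentiated human HepaRG cells in serum-free induction medium were exposed 48 h to 8-point half-log concentrations from 100 uM (0.5% DMSO vehicle). CASP3 mRNA was measured by qRT-PCR, normalised to ACTB, GAPDH and POLR2A, with bidirectional fitting against DMSO.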

[4] = read-out: Cytochrome P450 (CYP24A1), CYP24A1 (gene 1591); assay: LTEA_HepaRG_CYP24A1: Life Technologies and Expression Analysis (LTEA) Assay for Cytochrome P450 (CYP24A1) using HepaRG (AID 2283478)
How it was run: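 Differentiated HepaRG cells, pre-cultured 48 h, were exposed in duplicate for 48 h in serum-free induction medium to 8 half-log concentrations (top 100 uM, 0.5% DMSO). CYP24A1 mRNA was quantified by TaqMan qRT-PCR, normalized to ACTB/GAPDH/POLR2A, fitted bidirectionally versus DMSO.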

[5] = read-out: Cytochrome P450 (CYP1A2), CYP1A2 (gene 1544); assay: LTEA_HepaRG_CYP1A2: Life Technologies and Expression Analysis (LTEA) Assay for Cytochrome P450 (CYP1A2) using HepaRG (AID 2283479)
How it was run: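 Differentiated human HepaRG cells in serum-free induction medium were exposed in duplicate for 48 h to 8-point half-log concentrations up to 100 uM in 0.5% DMSO. CYP1A2 mRNA measured by qRT-PCR, normalized to ACTB, GAPDH, POLR2A; bidirectional fit vs DMSO.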

[6] = read-out: cysteine-aspartic acid protease (CASP8), CASP8 (gene 841); assay: LTEA_HepaRG_CASP8: Life Technologies and Expression Analysis (LTEA) Assay for cysteine-aspartic acid protease (CASP8) using HepaRG (AID 2283480)
How it was run: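 CASP8 transcript measured by TaqMan qRT-PCR with ACTB/GAPDH/POLR2A normalization, after 48 h chemical exposure of HepaRG cells in serum-free induction medium. Eight concentrations, top 100 uM, half-log steps, 0.5% DMSO vehicle; fits in both directions versus DMSO.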

[7] = read-out: Cytochrome P450 (CYP2B6), CYP2B6 (gene 1555); assay: LTEA_HepaRG_CYP2B6: Life Technologies and Expression Analysis (LTEA) Assay for Cytochrome P450 (CYP2B6) using HepaRG (AID 2283481)
How it was run: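 Differentiated HepaRG cells, serum-free induction medium, exposed 48 h in duplicate to 8-point half-log concentrations from 100 uM in 0.5% DMSO. CYP2B6 mRNA by qRT-PCR, normalized to ACTB, GAPDH, POLR2A; bidirectional fit versus DMSO.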

CYP2C8 (gene 1558) = assay: LTEA_HepaRG_CYP2C8: Life Technologies and Expression Analysis (LTEA) Assay for CYP2C8 using HepaRG (AID 2283483)
How it was run: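 CYP2C8 expression measured by TaqMan qRT-PCR and normalized to three housekeeping genes. HepaRG cultures were treated for 48 h with an eight-point half-log series topping at 100 uM, vehicle 0.5% DMSO, duplicates; fitted both directions against DMSO.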

[8] = read-out: Cytochrome P450 2C19 (Homo sapiens) (UniProt P33261); assay: LTEA_HepaRG_CYP2C19: Life Technologies and Expression Analysis (LTEA) Assay for CYP2C19 using HepaRG (AID 2283482)
How it was run: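 Differentiated human HepaRG cells were exposed for 48 h in serum-free induction medium to 8 concentrations (top 100 uM, half-log steps, 0.5% DMSO). CYP2C19 mRNA was measured by qRT-PCR, normalized to ACTB/GAPDH/POLR2A, and fitted bidirectionally against DMSO.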

Measured: AC50

Sequence of Apoptosis regulator Bcl-2 (Homo sapiens) (P10415 whole entry, looked up): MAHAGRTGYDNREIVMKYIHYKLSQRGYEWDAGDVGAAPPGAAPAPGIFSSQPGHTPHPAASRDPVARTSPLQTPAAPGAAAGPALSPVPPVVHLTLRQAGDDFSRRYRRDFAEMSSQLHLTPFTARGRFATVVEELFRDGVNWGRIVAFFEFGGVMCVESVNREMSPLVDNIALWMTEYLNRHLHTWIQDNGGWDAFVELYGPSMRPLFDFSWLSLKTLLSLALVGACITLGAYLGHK
Sequence of Cytochrome P450 2C19 (Homo sapiens) (P33261 whole entry, looked up): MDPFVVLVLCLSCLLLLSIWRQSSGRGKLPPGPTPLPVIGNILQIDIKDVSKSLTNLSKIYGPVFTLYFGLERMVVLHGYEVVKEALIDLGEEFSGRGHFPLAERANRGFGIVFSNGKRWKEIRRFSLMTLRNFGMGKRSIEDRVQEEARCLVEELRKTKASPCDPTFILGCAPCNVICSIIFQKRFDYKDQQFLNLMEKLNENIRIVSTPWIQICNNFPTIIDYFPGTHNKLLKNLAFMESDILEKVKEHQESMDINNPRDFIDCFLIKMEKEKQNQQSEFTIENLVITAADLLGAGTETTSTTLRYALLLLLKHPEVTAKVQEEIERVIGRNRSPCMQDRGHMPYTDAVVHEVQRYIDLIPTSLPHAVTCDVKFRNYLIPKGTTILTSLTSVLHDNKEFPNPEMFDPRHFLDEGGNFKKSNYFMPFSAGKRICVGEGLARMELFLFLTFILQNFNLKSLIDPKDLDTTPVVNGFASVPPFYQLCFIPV

O=C(O)c1cccc(N(Cc2cccnc2)c2ccc(OC(F)F)c(OC(F)F)c2)c1
inactive: [1] | [2] | [3] | Caspase-3 (Homo sapiens) | [5] | [6] | [7] | CYP2C8 (gene 1558)
active: [4] 0.00316 µM

CC(C)CCCCCCOC(=O)c1ccc(C(=O)OCCCCCCC(C)C)c(C(=O)OCCCCCCC(C)C)c1
inactive: [1] | [2] | [3] | Caspase-3 (Homo sapiens) | [4] | [6] | [7] | CYP2C8 (gene 1558)
active: [5] 14.4 µM

CC/C(=C\C(=N/O)C(N)=O)C(C)[N+](=O)[O-] (configuration not stated)
active: [5] 26.5 µM
inactive: [1] | [2] | [3] | Caspase-3 (Homo sapiens) | [4] | [6] | [7] | CYP2C8 (gene 1558)

On1ccccc1=S
inactive: [1] | [2] | [3] | Caspase-3 (Homo sapiens) | [4] | [5] | [6] | [7] | CYP2C8 (gene 1558)

Cc1ccc(N)cc1O
active: [5] 26.8 µM
inactive: [1] | [2] | [3] | Caspase-3 (Homo sapiens) | [4] | [6] | [7] | CYP2C8 (gene 1558)

Nc1cccc(N)c1
inactive: [1] | [2] | [3] | Caspase-3 (Homo sapiens) | [4] | [6] | [7] | CYP2C8 (gene 1558)
active: [5] 33 µM

CC(O)CN(CCN(CC(C)O)CC(C)O)CC(C)O (configuration not stated)
active: [2] 12.7 µM | [5] 50 µM | CYP2C8 (gene 1558) 12.6 µM
inactive: [1] | [3] | Caspase-3 (Homo sapiens) | [4] | [6] | [7]

C[C@](N)(Cc1ccc(O)c(O)c1)C(=O)O
inactive: [1] | [2] | [3] | Caspase-3 (Homo sapiens) | [4] | [5] | [6] | [7] | CYP2C8 (gene 1558)

CN(C)c1ccc(N=NS(=O)(=O)O)cc1
inactive: [2] | [3] | Caspase-3 (Homo sapiens) | [4] | [6] | [7]
active: [1] 12.8 µM | [5] 13.8 µM | CYP2C8 (gene 1558) 2.62 µM

CC[C@H](C)C(=O)O[C@H]1C[C@@H](C)C=C2C=C[C@H](C)[C@H](CC[C@@H]3C[C@@H](O)CC(=O)O3)[C@H]21
active: [1] 9.92 µM | [5] 6.18 µM
inactive: [2] | [3] | Caspase-3 (Homo sapiens) | [4] | [6] | [7] | CYP2C8 (gene 1558)

C1=CCCC=CCCC=CCC1
inactive: [1] | [2] | [3] | Caspase-3 (Homo sapiens) | [5] | [6] | [7] | [8] | CYP2C8 (gene 1558)

CCCN(C1CCN(C(=O)C2CCNCC2)CC1)[C@@H]1CCc2ccc(OC)cc2C1
active: [1] 77.4 µM | [5] 84.3 µM | [7] 87.9 µM | CYP2C8 (gene 1558) 86.5 µM
inactive: [2] | [3] | Caspase-3 (Homo sapiens) | [4] | [6]

O=P(OC(CCl)CCl)(OC(CCl)CCl)OC(CCl)CCl
inactive: Caspase-3 (Homo sapiens) | [4]
active: [1] 50 µM | [2] 88.3 µM | [3] 0.232 µM | [5] 80 µM | [6] 0.209 µM | CYP2C8 (gene 1558) 89.6 µM

Cn1cnc([N+](=O)[O-])c1Sc1ncnc2nc[nH]c12
active: [1] 15.8 µM | [5] 0.9 µM | [7] 5.23 µM | CYP2C8 (gene 1558) 7.61 µM
inactive: [2] | [3] | Caspase-3 (Homo sapiens) | [4] | [6]

CC(C)=CCC/C(C)=C\CO
inactive: [1] | [2] | [3] | Caspase-3 (Homo sapiens) | [6]

CC(C)CCO
inactive: [1] | [2] | [3] | Caspase-3 (Homo sapiens) | [4] | [5] | [6] | [7] | CYP2C8 (gene 1558)

CC[C@H]1CC[C@H](NCc2cc3c(cc2OC)[C@H]2C[C@H]2C(=O)N3C)[C@H](c2ccccc2)N1
inactive: [1] | [2] | [3] | Caspase-3 (Homo sapiens) | [4] | [6]
active: [5] 33.8 µM | [7] 11.7 µM | CYP2C8 (gene 1558) 11.1 µM

O=c1[nH]c2ccc(S(=O)CCN3CCC(Cc4ccc(F)cc4)CC3)cc2o1 (configuration not stated)
inactive: [2] | [3] | Caspase-3 (Homo sapiens) | [4] | [5] | [6]
active: [7] 82.3 µM | CYP2C8 (gene 1558) 78.5 µM

CC(C)CC(C)(O)C#CC(C)(O)CC(C)C (configuration not stated)
inactive: [1] | [2] | [3] | Caspase-3 (Homo sapiens) | [4] | [5] | [6] | CYP2C8 (gene 1558)
active: [7] 21.9 µM

Cn1c(=O)cc(Oc2ccc(F)cc2F)c2cnc(NCC(C)(C)O)nc21
active: [5] 16 µM | [7] 6.6 µM
inactive: [1] | [2] | [3] | Caspase-3 (Homo sapiens) | [4] | [6] | CYP2C8 (gene 1558)

NC(=O)NO
inactive: [1] | [2] | [3] | Caspase-3 (Homo sapiens) | [6]

CNCc1ccc(NC(=O)c2c[nH]c3c2C(=O)CCC3)cc1
inactive: [1] | [2] | [3] | Caspase-3 (Homo sapiens) | [4] | [6] | [7] | CYP2C8 (gene 1558)
active: [5] 73.2 µM

CC(C)=CCC/C(C)=C/CO
inactive: [1] | [2] | [3] | Caspase-3 (Homo sapiens) | [6]

Cc1ccc(O)cc1
inactive: [1] | [2] | [3] | Caspase-3 (Homo sapiens) | [6]

CC(=O)OCCC(C)C
inactive: [1] | [2] | [3] | Caspase-3 (Homo sapiens) | [4] | [5] | [6] | [7] | CYP2C8 (gene 1558)
